Only some compounds are listed: those with a hit (about 2.8% of all), similar ones and a draw of the others.
HSP90 inh: HSP90 inhibitors, primary screen, cell lysate, luminescence; AID 1789, 2009; Rabbit reticulocyte lysate, luciferase refolding luminescence, 3 h; Heat shock protein HSP 90 (rabbit reticulocyte lysate; luciferase refolding); inhibition, % at 5.6 µM; 290,000 tested, 0.91% active;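 active = inhibition above the screen-wide mean plus 3 SD, computed separately per campaign, cut at about 16% in these data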;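 note: 0% = DMSO wells and 100% = 60 µM geldanamycin wells; inhibitors lower the luminescence because luciferase stays unfolded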
SENP7 block: SENP7 protease inhibitors, primary screen, biochemical, luminescence, uHTS; Sentrin-specific protease 7 (Homo sapiens), Q9BQF6; recombinant SENP7, Z-RLRGG-aminoluciferin luminescence, 40 min; inhibition, % at 5 µM; 330,000 tested, 1.5% active;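 active = inhibition above about 50% at the single test dose, limit read from the data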;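 note: plate controls were DMSO with enzyme for no effect and no enzyme buffer wells for full effect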
Target sequence (Q9BQF6 706-1050 limits assumed): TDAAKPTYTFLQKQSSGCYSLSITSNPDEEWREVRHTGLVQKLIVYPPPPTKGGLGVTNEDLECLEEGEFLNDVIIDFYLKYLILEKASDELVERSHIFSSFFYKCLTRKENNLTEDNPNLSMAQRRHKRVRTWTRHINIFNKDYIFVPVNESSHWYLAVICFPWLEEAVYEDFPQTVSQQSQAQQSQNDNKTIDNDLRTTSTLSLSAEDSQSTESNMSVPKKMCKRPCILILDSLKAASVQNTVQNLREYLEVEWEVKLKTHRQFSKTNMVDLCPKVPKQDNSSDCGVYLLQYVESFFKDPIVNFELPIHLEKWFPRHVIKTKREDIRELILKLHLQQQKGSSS
SENP8 block-1: SENP8 protease inhibitors, primary screen, biochemical, luminescence | purified SENP8, Z-RLRGG-aminoluciferin cleavage | inhibition, % at 10 µM | 330,000 tested, 1.2% active; in the data active = inhibition above about 50%
SENP6 inh: SENP6 protease inhibitors, primary screen, biochemical, luminescence, uHTS; Sentrin-specific protease 6 (Homo sapiens), Q9GZR1; Recombinant SENP6 catalytic domain, aminoluciferin luminescence; inhibition, % at 10 µM; 330,000 tested, 1.8% active;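 active = inhibition above about 50% at the single tested dose, limit read from the data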;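 note: plate controls were DMSO wells with enzyme for no effect and DMSO wells lacking enzyme for full effect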
SENP8 block-2: human SENP8 protease inhibitors, primary screen, biochemical, fluorescence, Nedd8 protein substrate, uHTS | Sentrin-specific protease 8 (Homo sapiens), Q96LD8 | recombinant SENP8 | inhibition, % at 20 µM | 360,000 tested, 0.64% active; in the data active = inhibition mostly above about 40%, no sharp cut-off; inactive = mostly below about 27%
SENP8 confirm: SENP8 protease inhibitors, retest, confirmation, biochemical, luminescence, single concentration; inhibition, % at 12.5 µM; Recombinant SENP8, Z-RLRGG-aminoluciferin luminescence, 60 min; 6,200 tested, 40% active; shares compounds with SENP7 block;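 active = mean inhibition across replicates above about 50%, limit read from the data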
SENP6 conf: SENP6 protease inhibitors, confirmation, biochemical, luminescence, single concentration; shares compounds with SENP7 block; recombinant SENP6, Z-RLRGG-aminoluciferin luminescence; inhibition, % at 12.5 µM; 6,200 tested, 58% active; AID 488915, 2010
SENP7 confirm: SENP7 protease inhibitors, retest, confirmation, biochemical, luminescence, single concentration; inhibition, % at 12.5 µM; recombinant SENP7, Z-RLRGG-aminoluciferin luminescence, 40 min; shares compounds with SENP7 block; 6,200 tested, 69% active
Casp3 select: caspase-3 protease inhibitors, confirmation, selectivity assay for SENP inhibitor project, biochemical, single concentration. inhibition, % at 12.5 µM. AID 488918, 2010. purified caspase-3, Z-DEVD-aminoluciferin luminescence, 60 min. 6,200 tested, 60% active. shares compounds with SENP7 block;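 active = mean inhibition above about 50%, limit read from the data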;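 note: plate controls were enzyme with DMSO for no effect and wells without caspase-3 for full effect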
SENP luc ctr: luminescence interference (SENP counter-screen). shares compounds with SENP7 block. Pre-incubated SENP8/Z-RLRGG-aminoluciferin, luciferase luminescence interference. inhibition, % at 12.5 µM. 6,200 tested, 39% active. AID 488919;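 active = mean inhibition above about 50% when retested at one dose, limit read from the data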;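 note: plate controls were DMSO wells with completed reaction for no effect and substrate without enzyme for full effect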
* = called active by the depositor.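 Rule for the calls, unless noted: active = mean inhibition above about 50% in the one-dose retest (limit read from the data); inactive = the rest.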

How did CC(C)(C)N(NC(=O)OCc1ccccc1)C(=O)c1ccccc1 do in these assays?
HSP90 inh: 1; SENP7 block: 4; SENP8 block-1: 6; SENP6 inh: -16; SENP8 block-2: 16

How did COc1ccc(C(=O)N=c2sc3c(C)ccc(OC)c3n2C)cc1 do in these assays?
HSP90 inh: -5; SENP7 block: 99*; SENP8 block-1: 90*; SENP6 inh: 98*; SENP8 block-2: -405; SENP8 confirm: -18; SENP6 conf: 1; SENP7 confirm: 15; Casp3 select: 8; SENP luc ctr: 25

Results for COc1cccc(-c2ccc3c(N)c(C(=O)NC4CC4)sc3n2)c1 ?
HSP90 inh: 7; SENP7 block: 50; SENP8 block-1: 46; SENP6 inh: 60*; SENP8 block-2: -460; SENP8 confirm: -16; SENP6 conf: -14; SENP7 confirm: 19; Casp3 select: 10; SENP luc ctr: 24

How did COc1ccc(NC(=O)c2cc([N+](=O)[O-])ccc2O)cc1 do in these assays?
HSP90 inh: 81*; SENP7 block: 100*; SENP8 block-1: 96*; SENP6 inh: 100*; SENP8 block-2: 29; SENP8 confirm: -25; SENP6 conf: 101*; SENP7 confirm: 104*; Casp3 select: 100*; SENP luc ctr: 100*

What do the screens show for `O=C(Nc1ccc(-c2cn3c(n2)SCC3)cc1)c1ccc2ccccc2n1`?
HSP90 inh: 2; SENP7 block: 1; SENP8 block-1: -6; SENP6 inh: -3; SENP8 block-2: 23

How did O=C(Nc1ccccc1C(F)(F)F)c1cc(-c2ccco2)on1 do in these assays?
HSP90 inh: -3; SENP7 block: 2; SENP8 block-1: -1; SENP6 inh: -15; SENP8 block-2: 5

How did Brc1cccc(C=Nc2cccc3ncccc23)c1 do in these assays?
SENP7 block: 15; SENP8 block-1: 0; SENP6 inh: 2; SENP8 block-2: 36

Results for Cc1ccc(-c2noc(CSc3ccccc3)n2)cc1 ?
HSP90 inh: -1; SENP7 block: 52*; SENP8 block-1: 37; SENP6 inh: 76*; SENP8 block-2: 16; SENP8 confirm: 51*; SENP6 conf: 60*; SENP7 confirm: 81*; Casp3 select: 43; SENP luc ctr: 45

What do the screens show for `CC(C)=CCC1=C(OCC(=O)O)C(=O)c2ccccc2C1=O`?
HSP90 inh: 5; SENP7 block: 36; SENP8 block-1: 76*; SENP6 inh: -17; SENP8 block-2: 72*; SENP8 confirm: 80*; SENP6 conf: 87*; SENP7 confirm: 65*; Casp3 select: 10; SENP luc ctr: 9

How did COc1cccc(C(=O)Nc2ccc(F)c(F)c2F)c1 do in these assays?
HSP90 inh: 0; SENP7 block: 51*; SENP8 block-1: 12; SENP6 inh: 41; SENP8 block-2: 12; SENP8 confirm: 44; SENP6 conf: 41; SENP7 confirm: 77*; Casp3 select: 70*; SENP luc ctr: 53*

Results for CCOC(=O)C1CCN(C(=O)COc2ccc(C(=O)c3ccccc3)cc2)CC1 ?
SENP7 block: 4; SENP8 block-1: -5; SENP6 inh: -4; SENP8 block-2: 15

How did CCS(=O)(=O)c1ccc2oc(Nc3ccc(C(C)(C)C)cc3)nc2c1 do in these assays?
HSP90 inh: 0; SENP7 block: 4; SENP8 block-1: -2; SENP6 inh: -16; SENP8 block-2: -5

Screens from PubChem BioAssay.
